KCNQ2 enhance = enhances the rat KCNQ2 potassium channel; CHO-K1 KCNQ2, FluxOR thallium flux fluorescence; hits give high values; B-score at 10 µM; hit rate 0.54% among 310,000; AID 2239;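 active = fluorescence ratio B-score at least 3 SD of library B-scores, with initial fluorescence B-score within 3 of them, cut at about 5.3 in these data; same plate scores as AID 2156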;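 also: B-score of peak minus minimum over baseline fluorescence ratio after K+ and Tl+ stimulus; positive B-score means potentiation of KCNQ2 with more thallium influx and brighter signal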
Target sequence (O88943 whole entry, looked up): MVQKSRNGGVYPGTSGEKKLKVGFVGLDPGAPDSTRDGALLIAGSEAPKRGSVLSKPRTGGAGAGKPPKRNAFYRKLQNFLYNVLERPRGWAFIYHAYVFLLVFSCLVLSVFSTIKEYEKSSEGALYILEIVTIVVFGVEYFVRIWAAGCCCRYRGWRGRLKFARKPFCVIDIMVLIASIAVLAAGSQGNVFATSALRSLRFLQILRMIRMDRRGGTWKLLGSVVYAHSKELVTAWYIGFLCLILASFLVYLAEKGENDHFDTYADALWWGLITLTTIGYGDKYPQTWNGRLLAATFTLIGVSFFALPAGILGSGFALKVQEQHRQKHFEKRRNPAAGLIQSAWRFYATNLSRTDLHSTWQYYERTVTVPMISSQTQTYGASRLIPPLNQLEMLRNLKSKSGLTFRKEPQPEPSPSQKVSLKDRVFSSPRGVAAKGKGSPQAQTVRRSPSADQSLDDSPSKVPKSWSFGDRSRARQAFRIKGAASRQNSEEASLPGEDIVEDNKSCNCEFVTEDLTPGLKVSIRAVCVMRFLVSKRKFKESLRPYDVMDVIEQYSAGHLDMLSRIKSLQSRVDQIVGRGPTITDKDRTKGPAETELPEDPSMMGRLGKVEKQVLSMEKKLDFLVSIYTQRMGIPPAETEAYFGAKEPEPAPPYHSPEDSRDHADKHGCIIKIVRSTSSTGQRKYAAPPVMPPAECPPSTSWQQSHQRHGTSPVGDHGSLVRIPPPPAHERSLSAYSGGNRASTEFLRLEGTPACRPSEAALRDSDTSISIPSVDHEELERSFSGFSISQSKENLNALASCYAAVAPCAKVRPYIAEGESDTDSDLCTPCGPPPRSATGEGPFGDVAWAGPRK
KCNQ2 inh = KCNQ2 (rat) channel inhibition. O88943. CHO-K1 KCNQ2, FluxOR thallium flux, 20 min; hits give low values. B-score at 10 µM. hit rate 1.1% among 310,000. AID 2156;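 active = fluorescence ratio B-score at most minus 3 library SDs, with starting brightness B-score within 2 library SDs, cut at about -5.5 in these data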
Active calls of the source: *; i = inactive; x = no result given. In the library only some 1.6% were active in any assay of this set; here they are far more common.

SMILES | KCNQ2 enhance | KCNQ2 inh
O=c1[nH]c(-c2ccccn2)nc2sc(-c3ccccc3)cc12 | x | i
N/C(=N\OC(=O)CC1CCCCC1)c1cccc([N+](=O)[O-])c1 | 10* | i
O=C(Nc1nccs1)c1cccc(NC(=O)C(F)(F)F)c1 | 1.3 | i
COCCN(C(=O)c1cc(OC)c(OC)c(OC)c1)c1c(N)n(Cc2ccccc2)c(=O)[nH]c1=O | 1.1 | i
CC1CCCCC1N(C)C1CCN(C(=O)CNC(=O)/C=C/c2cccc(Cl)c2)CC1 (stereo not drawn) | x | i
COc1ccc(-c2cc(N)n(S(=O)(=O)c3c(F)c(F)c(F)c(F)c3F)n2)cc1OC | -8.8 | -8.8*
C/C(=N\Nc1nc(C)cc(-c2ccccc2)n1)c1ccc(C)o1 | -6.1 | -6.1*
CCN(CC)CCOc1ccc(Br)cc1 | x | i
Cc1ccccc1NC(=O)CSc1nnc(-c2ccoc2C)n1CCc1ccccc1 | -5.5 | -5.5*
CC(C)C1=NN(C(=O)c2ccccc2)C(O)(C(C)(C)C)C1 (stereo not drawn) | 7.1* | i
O=C(CSc1nc(N2CCCCC2)nc(N2CCCCC2)n1)N1CCN(c2ccccc2)CC1 | 19* | i
O=C(Cc1ccccc1)Nn1c(-c2ccccc2)nc2ccccc2c1=O | 8.4* | i
O=C(CSc1nc2c(c(=O)n1-c1ccccc1)SCC2)NCC1CCCO1 (stereo not drawn) | 0.99 | i
Cc1occc1C(=O)Nc1ccccc1C(=O)O | x | i
Cc1ccc2cc(C(c3nnnn3C3CCCC3)N3CCN(c4ccc(F)cc4)CC3)c(=O)[nH]c2c1 (stereo not drawn) | x | i
COc1ccc(NC(=O)c2cccc(NC3=NC4CS(=O)(=O)CC4S3)c2)cc1Cl (stereo not drawn) | 0.31 | i
O=c1c2ccccc2[nH]c(=S)n1CCc1ccccc1 | 7.2* | i
CC(NC(=O)COc1ccccc1F)C1CC2CCC1C2 (stereo not drawn) | -6 | -6*
Cc1cc(-c2n[nH]c(=S)n2/N=C/C(Cl)=C/c2ccccc2)n[nH]1 | x | i
CC(=O)Nc1ccc(C(=O)N/N=C/c2cc(Br)cc(Br)c2O)cc1 | x | i
COc1ccccc1OCC(=O)N/N=C/c1c(O)ccc2ccccc12 | -6 | -6*
O=C(CCN1CCc2ccccc2C(c2ccccc2)C1)c1ccc2c(c1)OCCO2 (stereo not drawn) | x | i
CC(C)N(C(=O)CSc1nc(Cc2ccccc2)nc2ccccc12)C(C)C | -6.3 | -6.3*
NC(=O)C1CCN(C(=O)COc2ccc3ccc(=O)oc3c2)CC1 | x | i
O=C(CCc1ccc(Oc2cc([N+](=O)[O-])cc([N+](=O)[O-])c2)cc1)N1CCCCC1 | x | i
SMILES | KCNQ2 enhance | KCNQ2 inh
CCN(CC)S(=O)(=O)c1cccc(NC(=O)COc2ccc(F)cc2Br)c1 | -7.6 | -7.6*
COc1ccc(/C=C2\Sc3ccc(C(=O)N4CCc5ccccc5C4)cc3N(C)C2=O)cc1 | x | i
CC(C)N(Cc1ccccc1)C(=O)CCc1ccccc1 | x | i
CCN1CCN(C(=O)C2CC(=O)N(c3ccc(Cl)cc3)C2)CC1 (stereo not drawn) | 0.85 | i
COc1ccc(/C=C/S(=O)(=O)NCc2ccccc2)cc1OC | 1.8 | i
N#Cc1ccc(CSc2nnc(-c3c[nH]c4ccccc34)n2-c2ccccc2)cc1 | x | i
O=c1c2cc(Cl)ccc2[nH]c(=S)n1Cc1cccs1 | 5.3* | i
CCn1c(SCC(=O)Nc2oc(-c3ccccc3)c(-c3ccccc3)c2C#N)nnc1-c1cc(OC)cc(OC)c1 | x | i
COc1ccc(CC(=O)Oc2ccc(F)c(F)c2)cc1S(=O)(=O)N1CCOCC1 | x | i
Cc1cc(C)cc(NC(=O)/C=C/c2ccc([N+](=O)[O-])s2)c1 | x | i
CC(c1ccco1)N(C(=O)C12CC3(C)CC(C)(CC(C)(C3)C1)C2)c1ccccn1 (stereo not drawn) | -6.3 | -6.3*
C[C@@H]1CN(C(=O)c2nc3ccc(Cl)cn3c2CNCC[C@@H]2C[C@@H]3C=C[C@H]2C3)C[C@H](C)O1 | x | i
CC(/C=C/C(=O)c1ccc(C)cc1)=C\c1ccccc1 | x | i
COc1cccc(C(=O)NCC(=O)N/N=C/c2ccc3c(c2)OCO3)c1 | 0.73 | i
CCN(CC)C(=O)c1ccccc1NC(=O)CN1C(=O)c2ccccc2S1(=O)=O | 1.3 | i
CN(C)/N=C/C=C1\CCC/C(=C\c2ccc(F)c(F)c2)C1=O | -7.1 | -7.1*
CSc1ccc(NC(=O)NCc2ccccc2)cc1 | 0.14 | i
CCc1ccc2c(CN3CCN(S(=O)(=O)c4ccc5c(c4)OCCO5)CC3)cc(=O)oc2c1 | 0.46 | i
COc1ccc(C)cc1NC(=O)C(Sc1nnc(-c2ccncc2)n1-c1ccc(Cl)cc1)c1ccccc1 (stereo not drawn) | -7.9 | -7.9*
COc1cc(CNCc2cc(OC)c(OC)c(OC)c2)cc(OC)c1 | 1.2 | i
CCc1ccc2c(CN3CCN(Cc4ccccc4)CC3)cc(=O)oc2c1 | x | i
COC(=O)c1ccc(NC(=O)c2cc[n+]([O-])cc2)cc1 | 0.49 | i
CN1CCN(C(CNC(=O)C(=O)NC2CCCCC2)c2ccc(F)cc2)CC1 (stereo not drawn) | 1.1 | i
CN(Cc1ccon1)Cc1cn(C)nc1-c1cccc(Cl)c1 | 1.6 | i
COc1ccccc1N1CCN(C(=O)C(C)N(c2ccc(C)cc2)S(C)(=O)=O)CC1 (stereo not drawn) | x | i
SMILES | KCNQ2 enhance | KCNQ2 inh
CC(=O)c1cccc(NC(=O)c2cc(-c3ccco3)nc3ccccc23)c1 | x | i
C/C=N/NC(=O)CCNC(=O)c1ccccc1 | 0.48 | i
Cc1c(N=Cc2cccs2)c(=O)n(-c2ccccc2)n1C | x | i
COc1ccccc1N1CCN(S(=O)(=O)c2cc(-c3cc(C)no3)ccc2C(C)C)CC1 | -6 | -6*
O=C1/C(=C/c2cccs2)SC(=S)N1CCCC(=O)N(CCO)c1ccccc1 | 1.6 | i
O=C(c1ccc(-c2cccc(C(F)(F)F)c2)o1)N1CCCCCCC1 | -6.2 | -6.2*
CN(C(=O)CC(NC(=O)c1ccccc1Cl)c1ccccc1)c1ccccc1 (stereo not drawn) | -5.7 | -5.7*
c1ccc(C2CC(c3ccccc3)C(c3ccccc3)N2)cc1 (stereo not drawn) | x | i
Cc1cccc2cc(-c3nc4ccc(C(=O)O)cc4[nH]3)c(=O)oc12 | 0.02 | i
O=C(c1cccc(-c2nnc(-c3ccccc3)o2)c1)N1CCCCCC1 | -5.8 | -5.8*
CC1CCCCN1CCCNC(=O)CN1C(=O)c2cccnc2Oc2ccccc21 (stereo not drawn) | x | i
CCn1c(=O)c(=O)[nH]c2cc(C(=O)N(C)Cc3ccc(OC)c(F)c3)ccc21 | 1.8 | i
Cc1ccc2c(c1)N(C(=O)CCC(=O)N1CCN(c3ccccc3)CC1)CCO2 | 0.01 | i
CCN(Cc1ccccc1)C(=O)c1oc2ccc(C)cc2c1C | -5.8 | -5.8*
O=C(NCCCc1nc2ccccc2[nH]1)c1ccc(F)cc1 | 7.3* | i
O=c1cc[nH]c2c1ccc1cccnc12 | x | i
